Screen size: about 310,000 compounds; about 14,000 (4.5%) showed an effect of 50% or more. The effect is printed as a negative number. This excerpt belongs to a sample that is enriched for strong results.
Molecular target: human ether-à-go-go-related gene (hERG) potassium channel (human, UniProt Q12809)
Test: primary screen, population patch clamp on CHO cells stably expressing hERG; higher = less effect of the substance
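Also: peak tail current of the secondary pulse compared with the same well before compound.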

human ether-à-go-go-related gene (hERG) potassium channel, sequence (Q12809 whole entry, looked up): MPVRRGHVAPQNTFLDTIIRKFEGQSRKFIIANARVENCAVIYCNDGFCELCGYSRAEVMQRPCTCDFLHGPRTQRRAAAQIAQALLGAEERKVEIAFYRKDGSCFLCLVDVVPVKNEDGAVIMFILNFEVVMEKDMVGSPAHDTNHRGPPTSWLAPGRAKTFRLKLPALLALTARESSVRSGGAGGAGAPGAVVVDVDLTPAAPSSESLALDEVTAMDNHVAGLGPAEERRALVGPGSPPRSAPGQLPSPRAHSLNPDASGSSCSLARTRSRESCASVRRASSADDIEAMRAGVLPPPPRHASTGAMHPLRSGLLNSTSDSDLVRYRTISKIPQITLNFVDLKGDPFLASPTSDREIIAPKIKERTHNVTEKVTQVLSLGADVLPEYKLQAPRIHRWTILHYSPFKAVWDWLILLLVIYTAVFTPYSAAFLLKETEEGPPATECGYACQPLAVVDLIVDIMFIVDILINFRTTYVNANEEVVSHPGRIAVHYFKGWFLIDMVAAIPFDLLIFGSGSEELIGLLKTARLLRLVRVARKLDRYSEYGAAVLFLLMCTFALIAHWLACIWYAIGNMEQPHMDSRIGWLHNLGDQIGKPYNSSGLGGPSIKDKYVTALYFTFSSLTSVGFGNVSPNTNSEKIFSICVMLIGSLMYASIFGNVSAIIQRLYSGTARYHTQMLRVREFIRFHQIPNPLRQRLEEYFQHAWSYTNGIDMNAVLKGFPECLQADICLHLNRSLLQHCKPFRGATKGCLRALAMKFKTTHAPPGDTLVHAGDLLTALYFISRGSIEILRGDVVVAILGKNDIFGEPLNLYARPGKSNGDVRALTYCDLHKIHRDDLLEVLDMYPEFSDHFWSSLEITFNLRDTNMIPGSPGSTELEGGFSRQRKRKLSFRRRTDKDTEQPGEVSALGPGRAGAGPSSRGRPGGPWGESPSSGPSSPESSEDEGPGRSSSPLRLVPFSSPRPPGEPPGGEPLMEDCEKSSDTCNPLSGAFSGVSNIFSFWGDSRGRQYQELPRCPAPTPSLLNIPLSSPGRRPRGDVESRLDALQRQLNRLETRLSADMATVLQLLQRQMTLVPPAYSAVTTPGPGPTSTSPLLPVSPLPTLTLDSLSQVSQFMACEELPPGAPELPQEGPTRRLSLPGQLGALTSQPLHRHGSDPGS

| Structure (SMILES) | hERG current change (%, negative = inhibition) at 10uM [%] |
| --- | --- |
| COc1ccc(/C=N/NC(=O)CCN2CCN(c3ccccc3)CC2)c(OC)c1OC | -3.73 |
| Cc1cccc(NC(=O)c2cc3c([nH]c4ccccc43)c(C)n2)c1C | 11.6 |
| CCCCNC(=S)Nc1ccc2nc3n(c(=O)c2c1)CCCCC3 | -43.6 |
| O=C(c1ccc(N2CCN(C3CC(=O)N(c4ccc(F)cc4)C3=O)CC2)cc1)c1cccnc1 (stereo not drawn) | -50.6 |
| COc1cc(/C=N/NC(=O)C(=O)NCC2CCCO2)cc(Cl)c1O (stereo not drawn) | 31.8 |
| O=C(NCCN1CCCCC1)Nc1ccc(F)c(Cl)c1 | -33.9 |
| O=C(c1ccco1)N1CCN(C(c2coc3ccc(Cl)cc3c2=O)c2nnnn2C2CCCC2)CC1 (stereo not drawn) | -55.6 |
| CCCN1CCN(C2CCCCC2NS(=O)(=O)c2ccccc2)CC1 (stereo not drawn) | -44.7 |
| Cn1c(SCCc2ccc([N+](=O)[O-])cc2)nccc1=O | -59.9 |
| O=C(CSc1ccc2nnc(-c3cccnc3)n2n1)NCC1CCCO1 (stereo not drawn) | -9.66 |
| CCn1cc(C(=O)N2CCN(c3ccccc3OC)CC2)c2cc(OC)c(OC)cc2c1=O | -1.96 |
| N#Cc1ccccc1S(=O)(=O)N1CCN(C(=O)c2cn(-c3ccccc3)nc2-c2cccnc2)CC1 | -48 |
| CCCN1CCN(C(=O)c2cn(CC(C)C)c(=O)c3cc(OC)c(OC)cc23)CC1 | -41.1 |
| Cc1ccccc1C(=O)Nn1cnnc1 | 3.49 |
| CCCCC12CN3CCN(CC(C3)/C1=N\NC(=O)c1ccccc1N)C2 | -70.8 |
| COc1ccccc1N1CCN(C(=O)COc2cc(C)ccc2C)CC1 | -18.3 |
| CC(C)CCNC(=O)C12CN(Cc3ccccc3)CC1C(c1cccc([N+](=O)[O-])c1)=NO2 (stereo not drawn) | -32.9 |
| O=C(Nc1cc(Cl)ccc1O)C1CC(c2ccccc2Cl)=NO1 (stereo not drawn) | 20.3 |
| O=C(O)c1ccc(N/N=C/C2=C(N3CCOCC3)C(=C\c3ccccc3)/CC2)cc1 | 7.96 |
| Cc1ccc(C)c(OCC(=O)N2CCN(C(=O)c3ccco3)CC2)c1 | -8.23 |
| CC(C)c1ccc(NC(=O)CNCC(c2ccccc2)N(C)C)cc1 (stereo not drawn) | -27.6 |
| Cc1ccccc1C(=O)NNc1ccc([N+](=O)[O-])cc1 | -17.3 |
| Cc1ccc(S(=O)(=O)N2CCCN(C(=O)CNC(=O)c3cccc(C)c3)CC2)cc1 | -54.3 |

| Structure (SMILES) | hERG current change (%, negative = inhibition) at 10uM [%] |
| --- | --- |
| COc1cc(-c2cc(-c3ccc(O)cc3)nc(N)c2C#N)ccc1O | 18.5 |
| COC(=O)c1c(-c2ccccc2)noc1-c1ccccc1 | 2.19 |
| Clc1ccc(Cn2ncc3c(N4CCOCC4)ncnc32)cc1 | -16.2 |
| O=C(O/N=C(/c1ccccc1)c1ccncc1)c1ccccc1[N+](=O)[O-] | -14 |
| Cc1c(N)cccc1-n1cccc1 | 16.2 |
| Cc1occc1C(=O)NNS(=O)(=O)c1ccc([N+](=O)[O-])cc1 | 10.5 |
| Cc1ccc2[nH]c3c(=O)n(Cc4ccncc4)cnc3c2c1 | 4.77 |
| C/C(=N/NC(=O)CN1CCN(Cc2ccccc2Cl)CC1)c1cccs1 | -17.8 |
| CCn1cc(C(=O)NCC2CCCO2)c2cc(OC)c(OC)cc2c1=O (stereo not drawn) | 19.4 |
| COc1ccc(CNC(C)Cc2cccs2)cc1 (stereo not drawn) | -2.79 |
| CN(C)CC(O)COC(c1ccc(Cl)cc1)c1ccc(Cl)cc1 (stereo not drawn) | -75.8 |
| COc1ccc(C2/C(=C(/O)c3ccccc3)C(=O)C(=O)N2CCO)cc1 (stereo not drawn) | -21.1 |
| Cc1ccc(CN(Cc2cc3cccc(C)c3[nH]c2=O)C(=S)NCCCN(C)C)cc1 | -65 |
| Cc1ccc(NC(=O)c2cnccn2)cc1 | 15.8 |
| Cc1cccc(NC(=O)CS(=O)(=O)Cc2ccccc2)n1 | 2.58 |
| COc1cccc(CNC(C)(C)CO)c1OCc1ccc(Cl)cc1.Cl | -56.6 |
| CCN(CC)S(=O)(=O)c1ccc(O)c(C(=O)OCC(=O)N(C)Cc2ccccc2)c1 | -55.4 |
| CCC(=O)c1ccc(OCC(O)CNC2CCCC2)cc1 (stereo not drawn) | 2.52 |
| CN(C(=O)c1ccccc1C(=O)OCC(=O)Nc1ccccc1)c1ccccc1 | 0.655 |
| O=C(Nc1ccc(Cl)cc1Cl)c1ccc2c(=O)n3c(nc2c1)CCC3 | -39.8 |
| COc1ccccc1CNc1ccc2nnc(CCNC(=O)c3ccc(C)cc3)n2n1 | -0.303 |
| N#Cc1cc2c(nc1SCC(=O)Nc1cc(Cl)ccc1Cl)C1CCN2CC1 | -51.7 |

From publication PMC4336329 (PLoS ONE, 2015)
